CYP2C9 act – activators of human CYP2C9; P11712; recombinant CYP2C9, luciferin-H conversion, luminescence; stronger effect = higher value; factor 1 = untreated enzyme, 0 = blocked; activation factor at 5 µM; 96,000 compounds, 1.4% hits;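 active = activation factor of 2 or more for CYP2C9 at a 5 µM dose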;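 also: 0 = sulfaphenazole-blocked wells and 1 = vehicle-only wells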
CYP2C9 inh – human CYP2C9 inhibition. AID 777. P11712. CYP2C9 Supersomes, luciferin-H conversion, luminescence. inhibition, % at 5 µM. 96,000 compounds, 20% hits;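 active = blocking of liver enzyme CYP2C9 beyond about 50% at 5 µM, limit read from the data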
CYP2C19 act – activators of human cytochrome P450 2C19. P33261. recombinant CYP2C19, luciferin-H EGE luminescence; stronger effect = higher value; 0 = fully inhibited enzyme, 1 = untreated enzyme. activation factor at 5 µM. 96,000 tested, under 10 active. AID 1025;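 active = activation factor of at least 2 at 5 µM in the primary screen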;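 also: 0 = wells with 2.5 mM tranylcypromine and 1 = vehicle-only wells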
Target sequence (P33261 whole entry, looked up): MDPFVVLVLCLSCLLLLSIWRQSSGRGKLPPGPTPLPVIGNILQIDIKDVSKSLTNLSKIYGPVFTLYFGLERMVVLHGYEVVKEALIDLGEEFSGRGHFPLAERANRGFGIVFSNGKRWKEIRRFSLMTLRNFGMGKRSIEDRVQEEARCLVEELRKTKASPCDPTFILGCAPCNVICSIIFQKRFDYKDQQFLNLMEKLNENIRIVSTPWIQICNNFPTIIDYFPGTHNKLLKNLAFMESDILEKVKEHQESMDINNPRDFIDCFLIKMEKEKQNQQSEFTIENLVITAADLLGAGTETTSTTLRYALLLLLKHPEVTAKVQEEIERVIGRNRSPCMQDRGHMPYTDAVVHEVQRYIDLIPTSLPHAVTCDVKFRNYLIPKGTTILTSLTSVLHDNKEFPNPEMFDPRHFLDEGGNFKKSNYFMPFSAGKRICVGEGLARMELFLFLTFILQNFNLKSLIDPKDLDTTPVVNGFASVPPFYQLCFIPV
CYP2C19 inhib – human CYP2C19 inhibition. P33261. CYP2C19 Supersomes, luciferin-H EGE luminescence, 30 min. inhibition, % at 5 µM. 96,000 compounds, 21% hits. AID 778;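 active = CYP2C19 inhibition above a set limit at 5 µM in the primary screen, cut at about 50% in these data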;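 also: plate controls were negative control wells for no effect and 2.5 mM tranylcypromine positive control for full effect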
sEH act – soluble epoxide hydrolase (human) activation; purified human sEH enzymatic activity, activator screen; activation, % at 2 µM; AID 717; P34913; 91,000 compounds, 0.04% hits; in the data active = activation above about 37%
sEH inh – inhibitors of human soluble epoxide hydrolase | AID 707 | 91,000 compounds, 0.34% hits | recombinant human sEH enzymatic activity assay | P34913 | inhibition, % at 2 µM; in the data active = inhibition above about 80%
* marks the source's active call; other numbers are inactive results; nt = no result shown. Rows were chosen to be rich in hits. Some 27% of all compounds tested hit in one or more screens of this group.

SMILES	CYP2C9 act	CYP2C9 inh	CYP2C19 act	CYP2C19 inhib	sEH act	sEH inh
Cc1ccc(-n2c(-c3c(-c4ccccc4)noc3C)n[nH]c2=S)cc1	0.3	68*	0.4	62*	10	-9
CSc1nc2ccccc2c(=O)n1N	0.9	8	0.7	26	-8	7
CCCCN(C)Cc1c(C)[nH]c2ccc(OCC)cc2c1=O	1	3	1.2	-15	nt	nt
CCOC(=O)C1=C(Cc2ccc(OC)cc2)C(=O)c2ccccc2C1=O	0.5	55*	0.4	56*	7	-9
Cc1cc(=O)oc(C)c1C(=O)N1CCc2c([nH]c3ccccc23)C1C(C)C (stereo unspecified)	0.8	19	0.5	50*	-10	8
CC(=O)c1cn(CC(=O)NCc2cccnc2)c2ccccc12	0.2	83*	0.2	77*	3	-3
CCc1sc(NC(=O)COC)nc1-c1ccccc1	0.4	57*	0.2	75*	-1	4
CCc1nnc(NC(=O)CSc2nnc(-c3ccoc3C)n2CC(C)C)s1	0.1	88*	0.1	88*	nt	nt
COc1ccccc1NC(=O)CSc1nnc(CNC(=O)COc2ccc(Cl)cc2)o1	2.2*	-122	0.4	59*	0	4
COc1ccc(CN2CCCCC2c2cccnc2)c(OC)c1C (stereo unspecified)	0.9	5	0.6	38	nt	nt
O=C(NC1CC2CCC(C1)N2Cc1ccco1)c1ccccc1 (stereo unspecified)	nt	nt	nt	nt	-4	3
Cc1cc(NC(=O)Cn2nnc3sc4c(c3c2=O)CCC(C(C)(C)C)C4)no1 (stereo unspecified)	0.4	57*	0.7	32	nt	nt
CCOC(=O)c1c(CC(C)C)csc1NC=O	0.6	36	0.8	22	-4	3
C=CCn1c(-c2ccoc2)n[nH]c1=S	1.1	-10	1	5	nt	nt
CCOc1ccc(-c2n[nH]c(C)c2Oc2ccccc2OC)c(O)c1	0.1	89*	0	99*	7	-5
CC1(C)CC(=O)C=C(Nc2ccc(Br)cn2)C1	1	-1	0.8	15	0	1
CC(=O)c1c(COC(=O)c2ccncc2)nc2ccccc2[n+]1[O-]	0.6	35	0.1	92*	nt	nt
CC(=O)Nc1ccc(S(=O)(=O)Nc2nc(CN3CCOCC3)nc3sc4c(c23)CCCC4)cc1	0.5	53*	1.1	-11	20	-21
CCc1nnc(NC(=O)CSc2nnc(-c3ccoc3C)n2-c2ccccc2)s1	0.2	83*	0.1	94*	-8	10
COc1cc(N)ccc1Cc1ccc(N)cc1OC	1.4	-41	0.2	78*	-5	6
CCS(=O)(=O)n1nc(-c2ccccc2)nc1N	nt	nt	nt	nt	13	-12
COc1ccc(N2C(=O)CCC(C(=O)NCc3ccccn3)C2c2ccc(OC)c(OC)c2)cc1 (stereo unspecified)	1.1	-14	1.1	-14	nt	nt
O=C(CSCc1ccccc1Cl)NNC(=S)Nc1ccccc1	0.3	75*	0.1	86*	-5	7
CCOc1cc(NS(=O)(=O)c2ccccc2)c(OCC)cc1NC(=O)c1ccco1	0.7	25	1	3	-7	5
Cc1ccc(-c2nnc(SCc3ccc(C#N)cc3)n2Cc2ccco2)cc1	0.7	32	0.9	11	-7	8
SMILES	CYP2C9 act	CYP2C9 inh	CYP2C19 act	CYP2C19 inhib	sEH act	sEH inh
COc1cc(C(=O)OCC(=O)Nc2cc(C)on2)cc(OC)c1OC	0.9	11	1	-5	0	2
COc1ccc(-n2c(SC3CCOC3=O)nc3ccccc3c2=O)cc1OC (stereo unspecified)	0.3	69*	0.6	40	nt	nt
Cc1cc(NC(=O)C(C)(C)C)no1	1	-3	1	-3	0	-3
CC(C)(C)c1nc(SCC(=O)NCc2ccco2)c2ccccc2n1	0.3	65*	0.1	94*	10	-12
COc1cccc(-c2nc(CSCC(=O)N3CCc4ccccc43)c(C)o2)c1	1	-3	1	2	4	-5
O=C(CN1CCOCC1)Nc1ncccn1	1.1	-8	0.9	9	9	-11
CCCn1c(SCc2nc(-c3cccs3)no2)nnc1-c1ccncc1	0.7	30	0.4	56*	4	2
COc1ccc(Cn2nnnc2CN2CCc3ccccc3C2)cc1	0.4	64*	0.1	88*	9	-7
CN1C(=O)c2ccccc2N(C)C1c1ccc2c(c1)OCO2 (stereo unspecified)	0.3	69*	0.2	81*	3	-3
CCOC(=O)CNC(=O)C(CC(C)C)NC(=O)C1CCCCC1 (stereo unspecified)	1.1	-12	1	2	16	-20
Cc1cc(C)c(S(=O)(=O)N2CCN(C)CC2)c(C)c1	2.2*	-122	0.9	7	0	0
O=C(NC1CCCC1)C(c1ccncc1)N(Cc1ccccc1)C(=O)Cc1cccs1 (stereo unspecified)	0.6	39	0.4	61*	-2	5
O=C(Nc1ccn(Cc2c(F)c(F)cc(F)c2F)n1)c1ccc(COc2cc(Cl)ccc2Cl)o1	0.8	19	0.9	13	-5	6
O=C(NCc1ccco1)c1cccs1	0.9	11	0.9	13	1	0
Cn1c(CN2CCC(C(N)=O)CC2)c(C#N)c2ccccc21	nt	nt	nt	nt	11	-12
c1ccc(N2CCN(c3ncccn3)CC2)cc1	0.7	26	0.7	29	14	-17
Cc1cc(C)cc(N(CC(=O)N2CCC(C)CC2)S(C)(=O)=O)c1	2.2*	-123	0.9	13	10	-9
COc1cccc(N2CC(C(=O)NC3CCCCC3)CC2=O)c1 (stereo unspecified)	2.3*	-128	1	-3	nt	nt
CCn1c(SCC(=O)c2ccccc2)nnc1-c1cccs1	0.8	16	0.3	69*	-3	3
CCOC(=O)CCc1c(C)nc(SCCCn2c(=O)[nH]c3ccccc32)c(C#N)c1C	0.4	64*	0.5	46	8	-5
COc1ccc(OC)c(C2=NOC(C(=O)NCC3CCCO3)C2)c1 (stereo unspecified)	2.3*	-133	0.7	34	-5	4
O=C(Nc1nc2ccccc2s1)c1ccc(Cl)s1	0.8	17	1	4	nt	nt
CCN(CC)C(=O)C1CCN(S(=O)(=O)c2ccc3oc4ccccc4c3c2)CC1	1.8	-75	0.8	17	-2	1
COC(=O)c1cc2ccsc2n1Cc1nc(-c2ccc(OC)cc2)oc1C	0.4	59*	0.7	32	-4	4
